Sampled rows, rich in hits. Any-hit rate of the full collection: about 8.3%.
RORgamma inh – inhibitors of mouse ROR gamma transcriptional activity; AID 2551; 310,000 compounds, 5.4% hits; Drosophila S2 Gal4-RORgamma UAS-luciferase reporter, 20 h; Potency, µM (highest dose often 53.6 µM), for inactives: top-dose activity change, negative = inhibition, usual class: inhibitors; further: potency means the concentration at half of the fitted maximal effect; on the % scale 0 is the no-effect control and ±100 the full control effect; nearly all actives have a fitted effect of over 60% in size
Target sequence (P51450 whole entry, looked up, the tested form may be a part): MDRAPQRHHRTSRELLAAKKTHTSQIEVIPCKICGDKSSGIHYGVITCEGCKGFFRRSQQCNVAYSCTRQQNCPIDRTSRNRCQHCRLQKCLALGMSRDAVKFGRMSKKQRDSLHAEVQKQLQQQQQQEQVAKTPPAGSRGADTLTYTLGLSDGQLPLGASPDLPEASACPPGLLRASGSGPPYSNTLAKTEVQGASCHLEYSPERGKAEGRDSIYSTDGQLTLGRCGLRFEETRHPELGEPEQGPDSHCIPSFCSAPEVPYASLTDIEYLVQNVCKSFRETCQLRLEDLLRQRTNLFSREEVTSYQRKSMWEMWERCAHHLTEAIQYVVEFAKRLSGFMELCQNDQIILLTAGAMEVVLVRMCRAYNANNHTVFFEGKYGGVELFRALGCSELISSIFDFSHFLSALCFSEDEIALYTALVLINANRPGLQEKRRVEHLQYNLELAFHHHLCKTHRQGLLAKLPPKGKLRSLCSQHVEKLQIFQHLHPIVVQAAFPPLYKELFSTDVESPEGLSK
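Drosophila Schneider cells stably carrying a metallothionein-driven Gal4 DBD–ROR gamma fusion and a UAS-Photinus luciferase reporter were exposed to compound for 1 hr, then induced with copper sulfate (700 uM final) for 20 hr at ambient temperature before luminescence reading.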
SW480 rereplic – induces DNA re-replication in SW480 colon adenocarcinoma cells; SW480 DNA re-replication, Hoechst DNA content imaging, 48 h; Potency, µM (series often up to 46.1 µM), inactives show at the top dose re-replication activation, most hits filed as activators; 340,000 compounds, 1.8% hits; AID 624297; further: potency means the concentration at half of the fitted maximal effect; % of control where 0% means no effect; nearly all actives have a fitted effect of over 55% in size
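Quantitative HTS format with DMSO vehicle controls; 48 hr drug incubation at 37 C, then 40 min Hoechst staining and scanning imager measurement at 405 nm excitation.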
Gal4-VP16 FLuc – Gal4-VP16 reporter inhibition counter-screen. Drosophila S2 Gal4-VP16 UAS-luciferase, luminescence, 20 h. Potency, µM (highest dose often 53.6 µM), for inactives: at the top dose activity, negative = inhibition, hits mostly inhibitors. 310,000 compounds, 3.5% hits;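 further: Gal4-VP16 expression switched on by copper sulfate through the metallothionein promoter; potency means the concentration at half of the fitted maximal effect; on the % scale 0 is the no-effect control and ±100 the full control effect; nearly all actives have a fitted effect of over 50% in size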
Giardia killer – Giardia lamblia killing | 340,000 compounds, 0.15% hits | Giardia lamblia trophozoite viability | AID 540267 | activity change, % at 7.66 µM, hits read low; in the data active means activity change below about -80%; inconclusive means between about -30% and that limit;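 further: parasites exposed to compound for two days anaerobically before the ATP read; on the % scale 0 is the no-effect control and ±100 the full control effect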
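ATP-content bioluminescence gauges trophozoite survival. Cells (100/well) receive compound and incubate anaerobically for 48 hrs at 37 deg C; detection reagent follows for 15-30 min at room temperature.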
Chronic BCR inh – blocks chronic active B-cell receptor signaling. ABC-DLBCL IkBa-CBG/CBR reporter, luminescence ratio, 4 h. 340,000 compounds, 0.05% hits. Potency, µM (doses to about 46.1 µM), without a hit: top-dose activity change, negative = inhibition, usual class: inhibitors; active means well fitted inhibition curve with a large enough effect in the signal ratio, with a control signal flat, not every such curve was filed as active; inconclusive means small, poorly fitted or top-dose-only effect, or effect the other way, or a change in a side signal; the % refers to the signal ratio;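 further: potency means the concentration at half of the fitted maximal effect; plate controls were basal doxycycline-induced cells for no effect and cells given 10 µM MG132 for full effect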
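TMD8 ABC-DLBCL cells carrying doxycycline-inducible green luciferase fused to IkappaBalpha plus unfused red luciferase were exposed to compounds (up to 46 uM) for 4 hrs at 37C. Activity came from the overlap-corrected green/red luminescence ratio.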
MCF10A rereplic – DNA re-replication induction in MCF 10a cells; 350,000 compounds, 2.9% hits; AID 624296; Potency, µM (titrated, usually from 46.1 µM), without a hit: at the top dose activity, positive = re-replication, hits mostly activators; MCF 10A DNA re-replication, Hoechst nuclear intensity, 48 h; further: potency means the concentration at half of the fitted maximal effect; % of control where 0% means no effect; nearly all actives have a fitted effect of over 50% in size
Numbers without * were called inactive; ? = inconclusive; · = no result given; [ ] = dose if it differs, or a comment. Unless noted, the call rests on the fitted dose curve; in most records, active means well fitted curve in the direction sought with a large enough effect; inconclusive means small, poorly fitted or top-dose-only effect, or another doubt; inactive means no such curve, though single readings can be large; an effect the other way counts as inactive or inconclusive.

SMILES	RORgamma inh	SW480 rereplic	Gal4-VP16 FLuc	Giardia killer	Chronic BCR inh	MCF10A rereplic
COc1ccc(NC(=O)N2CCN(S(C)(=O)=O)CC2)c(OC)c1	1%	-3%	0%[10 µM]	9	1%	-2%
Cc1ccccc1OCCC(=O)Nc1ccc(F)c(Cl)c1	5.6µM*	-10%	4.5µM*	8	0%	3%
C=CC(=O)Oc1ccc(N2Cc3ccccc3C2=O)cc1	·	12µM*	·	-13	·	?
Cc1ccc(NC(=S)NC2CC3CCCC(C2)N3Cc2ccco2)cc1 (stereo not drawn)	7%	-1%	4%	-16	0%	12%
Cc1ccc(-n2nnnc2SCC(=O)NCC2CCCO2)cc1C (stereo not drawn)	·	-1%	·	-4	2%	6%
O=C(CSc1ccc(Cl)cc1)Nc1cccc(-c2nc3ccccc3[nH]2)c1	?	-193%	10µM*	15	18%	18µM*
CC(C)c1csc(CN2CCC(CCC(=O)NCC3CCCO3)CC2)n1 (stereo not drawn)	1%	6%	1%	-4	8%	?
COc1ccc(C(=O)NCCS(=O)(=O)N2CCN(C(=O)c3ccco3)CC2)cc1	·	4.1µM*	·	-4	-17%	1%
CN(Cc1cccnc1)Cc1cn[nH]c1-c1ccc(-c2ccccc2)cc1	1%	-36%	-3%	12	-2%	?
Cc1cccc(NC(=S)N/N=C2/CCCCc3ccccc32)c1	2.8µM*	5%	6.3µM*	-3	?	?
COC(=O)NC(c1ccco1)C(C(C)=O)C(=O)OC (stereo not drawn)	10%[10 µM]	·	-3%[10 µM]	·	·	·
COc1ccc(OC)c(NC(=S)NN2CCN(C)CC2)c1	-6%	-1%	6%	-10	?	-3%
Cc1cc(CNC(=O)COc2ccccc2)c2ccccc2n1	?	-6%	-15%	10	?	6%
Cc1ccc(C(=O)NC(C(=O)NC2CCCC2)c2ccccc2)cc1 (stereo not drawn)	-33%	2%	-6%	-4	8%	-1%
CCOC(=O)N/N=C1/C[C@@H](O)[C@@H](O)[C@@H]2[C@@H]3C(=O)N(C4CCCCC4)C(=O)[C@H]3CC[C@H]12	4%[10 µM]	·	1%[10 µM]	·	·	·
C=C(C)COc1ccc(-c2ncnc(C(F)(F)F)c2-c2ccc(OC)cc2)c(O)c1	33%	?	-16%	-13	0%	?
Nc1ccc2nn(-c3ccccc3)nc2c1	-8%	15µM*	29%	-17	?	18µM*
CC(C)(C)c1ccc(-c2nc(SCC(=O)Nc3ccc(Cl)cc3)[nH]c(=O)c2C#N)cc1	·	·	·	-18	·	·
Cc1ccc(C(=O)ONc2ccc(N=NC(=O)c3ccccc3O)cc2)cc1	17%	0%	18µM*	2	?	9%
C=C1C(=O)O[C@@H]2[C@H]1CC[C@H](C)[C@]1(O)CCC(=O)[C@@]21C	-43%	?	?	-22	?	23µM*
COc1ccc(C(=O)Nc2nc3c(s2)Cc2cc(OC)ccc2-3)cc1	?	-8%[9.22 µM]	35µM*	-6	19%	-5%
COc1ccc(C(=S)NCS(=O)(=O)c2ccc(C)cc2)cc1	16µM*	3%	?	10	?	7%
CC(C)C(=O)N1CCN(c2nc(-c3ccccc3)c3c(c2C#N)CCCC3)CC1	0%	?	-1%	-13	30%	18µM*
COc1cccc(-n2c(-c3ccccc3)c[nH]c2=S)c1	11µM*	-5%	10µM*	-7	?	3%
COc1ccc(-c2nnc(SCCC(=O)O)n2-c2ccccc2)cc1	13µM*	-7%	-17%	-9	6%	2%
Cc1ccc(-c2c(C(=O)N/N=C/c3ccsc3)nnn2-c2nonc2N)cc1	7.1µM*	-13%	20µM*	16	13%	1%

Assay outcomes: PubChem BioAssay, National Center for Advancing Translational Sciences (NCATS)
